Rows were chosen to be rich in hits. Some 11% of all compounds tested hit in one or more screens of this group.
JMJD2A Tudor inh = blocks the human JMJD2A Tudor domain; O75164; AlphaScreen JMJD2A-Tudor / H3K4me3 peptide binding; Potency, µM (titrated, usually from 114 µM), for the others: at the highest dose activity change, negative = inhibition, usual class: inhibitors; 390,000 compounds, 4.4% hits; AID 504339; further: on the % scale 0 is the no-effect control and ±100 the full control effect; nearly all actives have a fitted effect of over 50% in size
G9a block = blocks human histone lysine methyltransferase G9a; 350,000 compounds, 8.8% hits; G9a H3K9 monomethylation, AlphaScreen, 2 h; Potency, µM (series often up to 102 µM), for the others: at the top dose activity, negative = inhibition, actives largely listed as inhibitors; Q96KQ7; further: on the % scale 0 is the no-effect control and ±100 the full control effect; nearly all actives have a fitted effect of over 75% in size
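Step 1: enzyme (final 20 nM) with compound, 15 min RT. Step 2: substrate peptide 500 nM and SAM 20 uM, 2 h RT. Step 3: anti-H3K9me1 antibody and AlphaScreen beads, 10 min, then plate read.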
L3MBTL1 inh = inhibitors of human L3MBTL1; AlphaScreen L3MBTL1–H3K9me1 peptide binding; Potency, µM (top dose mostly 57.1 µM), for the others: top-dose activity, negative = inhibition, hits mostly inhibitors; 230,000 compounds, 0.66% hits; AID 485360; further: on the % scale 0 is the no-effect control and ±100 the full control effect; nearly all actives have a fitted effect of over 60% in size
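AlphaScreen proximity signal between nickel-chelate acceptor and streptavidin donor beads (final 10 ug/mL) reports binding of 50 nM L3MBTL1 to 75 nM biotin-H3 K9me1 peptide; complex incubated with compounds 30 min at room temperature; cefsulodin titration as control.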
HP1b binding inh = inhibitors of HP1-beta chromodomain binding to methylated histone tails | P83916 | AlphaScreen HP1-beta / biotin-H3K9me3 peptide binding | Potency, µM (series often up to 114 µM), without a hit: at the top dose activity change, negative = inhibition, usual class: inhibitors | 390,000 compounds, 0.56% hits; further: nearly all actives have a fitted effect of over 70% in size
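HP1-beta protein (50 nM final) preincubated 30 min at room temperature with biotinylated H3(1-18)K9me3 peptide (50 nM) in PBS pH 7.4, 0.01% Tween-20, then compound added for 30 min. AlphaScreen streptavidin donor/nickel chelate acceptor beads (10 ug/mL final), 30 min dark, luminescence read.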
BAZ2B block = inhibitors of human BAZ2B bromodomain; AlphaScreen BAZ2B-H3K14Ac peptide displacement; AID 504333; Q9UIF8; 360,000 compounds, 4.4% hits; Potency, µM (series often up to 114 µM), for inactives: at the highest dose activity change, negative = inhibition, actives largely listed as inhibitors; further: on the % scale 0 is the no-effect control and ±100 the full control effect; nearly all actives have a fitted effect of over 60% in size
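BAZ2B (50 nM) with biotin-H3(5-23)K14Ac peptide (50 nM) in PBS pH 7.4, 0.01% Tween-20, preformed 30 min, then compound 30 min at room temperature; top concentration 110uM. AlphaScreen streptavidin donor/nickel chelate acceptor beads (10 ug/mL final), 20 min dark, signal read.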
* = called active by the depositor; ? = inconclusive; . = no result shown; [ ] = remark or other dose. The call rests on the fitted dose curve; in most records, active means well fitted inhibition curve with a large enough effect; inconclusive means small, poorly fitted or top-dose-only effect; inactive means no such curve, though single readings can be large or run the other way. Potency means the concentration at half of the fitted maximal effect.

SMILES | JMJD2A Tudor inh | G9a block | L3MBTL1 inh | HP1b binding inh | BAZ2B block
N#Cc1cc2c([nH]c1=S)CCCC2 | 3.5µM* | 1.4µM* | 4% | -28% | 32µM*
COc1ccc(OC)c(N/C(C)=C/C(=O)c2ccncc2)c1 | ? | 40µM* | 0% | -5% | ?
Cc1c(-c2cc[n+]([O-])cc2)oc2ccc(Br)cc2c1=O | . | -6% | -6% | . | -20%
CC(=O)Nc1ccc2nc(-c3ccco3)[nH]c2c1 | 4% | ? | 9% | 9% | -18%
Cc1nn(-c2ccccc2)c(C)c1/C=N\NS(=O)(=O)c1ccc(Cl)cc1 | -31% | 3.2µM* | . | 26% | -6%
O=C(CCCCn1cnc2c(=S)nc[nH]c21)Nc1ccc(C(=O)O)c(O)c1 | 2.8µM* | . | . | 71µM* | .
COc1cccc(CCc2ccccc2OCC(CN(C)C)OC(=O)CCC(=O)O)c1 (centres undefined) | . | -2%[12.7 µM] | . | . | .
Cc1ccccc1-c1cncnc1NCc1ccccc1 | . | 8%[0.501 µM] | . | . | .
Cc1occc1-c1nnc(SCC(=O)NCCc2ccccc2)n1C(C)c1ccccc1 (centres undefined) | -25% | 56µM* | -1% | 9% | ?
Cc1ccc(NC(=O)/C(=C\c2cccs2)NC(=O)c2ccccc2)cc1 | 5% | -2%[59 µM] | -9% | 43% | -1%
COC(=O)C(Cc1c[nH]c2ccccc12)NC(=O)c1cc(-c2ccc(OC)c(OC)c2)oc1C (centres undefined) | 50µM* | 50µM* | -15% | -39% | -4%
CN(C)c1ccc(/C=N/n2cnn(Cc3ccccc3Cl)c2=S)cc1 | -22% | 4.5µM* | -25% | ? | ?
O=[N+]([O-])c1ccccc1-c1ccc(C(=S)N2CCCC2)o1 | 56µM* | 10µM* | ? | ? | 40µM*
CC1Cc2ccccc2N1Cc1cccc([N+](=O)[O-])c1 (centres undefined) | 35µM* | 14µM* | . | 32µM* | 13µM*
c1ccc(OCCCN2CCCC2)cc1 | 2.8µM* | 3.2µM* | . | -45% | 79µM*
Cn1c(-c2ccccc2)cnc1SCC(=O)N1CCCc2ccccc21 | ? | ? | -7% | ? | 45µM*
CC(=O)Nc1sc2c(c1C#N)CCC2 | -5% | -26% | 3% | 33% | -11%
CC(=O)Nc1ccc(SCCN2CCN(C)CCC2=O)cc1 | -14% | . | . | 34% | .
COc1ccc(N(Cc2cc(=O)[nH]c3ccccc23)C(=O)c2ccco2)cc1 | ? | 50µM* | 40% | 10% | 1%
C/C(=N/NS(=O)(=O)c1ccc(C)cc1)c1c(O)c2ccccc2oc1=O | -13% | 50µM* | . | 15% | -18%
Cc1ncc(CO)c(/C=N/NC(=S)Nc2cccc(Cl)c2)c1O | 56µM* | ? | 14µM* | ? | 13µM*
COc1ccc(Cl)cc1NC(=O)N1CCN(Cc2cc(=O)n3nc(-c4ccccc4)sc3n2)CC1 | 4% | 8%[59 µM] | . | 26%[57 µM] | 5%
C[C@@H](C(=O)NCCc1c[nH]c2ccccc12)[C@@H]1C[C@@]1(C)[C@@H](NC(=O)OCc1ccccc1)c1ccccc1 | ? | 45µM* | -10% | 4% | -35%
CCCCN(C)C(=O)Cn1cnc2sc(C)c(S(=O)(=O)N3CCC(C)CC3)c2c1=O | -14% | 1%[59 µM] | . | 35% | 4%
O=C(NCCCn1ccnc1)c1ccncc1 | -13% | 6%[12.7 µM] | -9% | 11% | 56µM*
SMILES | JMJD2A Tudor inh | G9a block | L3MBTL1 inh | HP1b binding inh | BAZ2B block
CCOc1ccc(NC(=O)CN(C)C(=O)c2cc([N+](=O)[O-])ccc2N2CCCCC2)cc1OCC | -34% | 2.2µM* | -11% | -23% | -12%
COc1ccc2nc(NC(=O)c3ccc(S(=O)(=O)N4CCCC(C)C4)cc3)sc2c1 (centres undefined) | -7% | 9%[59 µM] | . | 19%[57 µM] | -2%
O=[N+]([O-])c1ccc(CN2CCN(c3ccccc3Cl)CC2)o1 | 22µM* | 28µM* | -4% | ? | 50µM*
O=C(N/N=C/c1ccsc1)c1cc(-c2ccncc2)nc2ccccc12 | -17% | 3% | -14% | 16% | -25%
Cn1c(=S)n(C)c2ccccc21 | 8% | -7%[59 µM] | -8% | 62% | -18%
O=C(CCCc1ccccc1)Nc1ccnn1C1CCN(Cc2ccccn2)CC1 | -10% | 79µM* | . | 24% | ?
O=C(NNC1CC(=O)N(c2ccccc2)C1=O)c1cccnc1 (centres undefined) | 2% | 5% | 1% | 56% | -9%
N#CC(C#N)=CC1=C2OC(c3ccccc3)=CC(c3ccccc3)=C2CCC1 | 2.2µM* | ? | . | 2.8µM* | ?
COc1ccc(OC)c(C2C(C(=O)N3CCCCC3)=C(C)Nc3nc4ccccc4n32)c1 (centres undefined) | -16% | -25%[59 µM] | . | 12% | 1%
O=C(CN1CCCCC1)N/N=C/c1ccc(Cl)cc1 | -7% | 27% | -12% | 43% | ?
Cc1c(C(=O)O)cccc1[N+](=O)[O-] | -8% | 2%[0.501 µM] | 0% | 22% | ?
O=[N+]([O-])c1ccc(N2CCN(Cc3ccncc3)CC2)cc1 | 22µM* | 32µM* | 2% | ? | 50µM*
CCc1ccccc1NC(=O)Cn1nc2c3cc(F)ccc3n(Cc3cccc(C)c3)cc-2c1=O | -6% | -10%[59 µM] | . | 14% | -11%
O=C(COc1ccc2ccccc2c1)NNC(=O)c1cnccn1 | -6% | 0.63µM* | 11% | 48% | -23%
COC(=O)CCN(C(C)=O)c1ccc(N)cc1 | 50µM* | -2%[12.7 µM] | . | -4% | 0%
COc1ccc(CCNC(=O)CCc2cn(Cc3ccc(C)cc3)c3ccccc23)c(OC)c1OC | ? | ? | . | 10% | ?
Cc1scc(CN2CCN(c3ccc(F)cc3)CC2)c1C | ? | ? | . | 13% | -38%
N#Cc1c(-c2ccccc2)nc(SCC(=O)Nc2nnc(C(F)(F)F)s2)[nH]c1=O | -29% | 50µM* | 19% | 16% | -21%
COc1ccc(NC(=O)CSc2nc3c(oc4ccccc43)c(=O)n2Cc2ccco2)cc1Cl | -17% | 23%[59 µM] | . | 37% | 4%
CC1=C(C(=O)OCc2ccccc2)C(c2ccsc2)C(C#N)=C(N)O1 (centres undefined) | -22% | ? | -17% | 33% | 5%
CCCC1CCC(=NNS(=O)(=O)c2ccc(C)c([N+](=O)[O-])c2)CC1 (centres undefined) | -33%[57.1 µM] | 7.1µM* | 1% | 23% | -6%
COc1ccc(-c2csc(NC(=O)C3CCCCN3S(=O)(=O)c3ccccc3)n2)cc1 (centres undefined) | -24% | 9%[59 µM] | -15% | 5% | -29%
O=C(c1cccs1)N1CCN(Cc2cccc([N+](=O)[O-])c2)CC1 | 20µM* | 11µM* | 2% | ? | 28µM*
CC(C)C(=O)Nc1cccc2nsnc12 | -12% | -5% | 7% | 32% | 2%
S=C(NN=C1CCCCCC1)Nc1ccc(Cl)cc1 | 100µM* | 28µM* | . | -18% | -2%
CCCn1nnnc1NC(=O)c1cc(Cl)ccc1Cl | 40µM* | 8.9µM* | 4% | 12% | 56µM*
CC(=O)Nc1ccc(-c2csc(N/N=C(/C)c3ccccc3)n2)cc1 | ? | 18µM* | . | -17% | ?
